From PubChem
RMI-FANCM inh: disruptors of RMI1/RMI2 association with MM2 peptide – biochemical, fluorescence polarization, human, primary screen; 0.58% of 70,000 active; RMI core complex with F-MM2 peptide; active compounds read low; FP signal (polarization) at 33 µM; in the data active = FP signal below about 40
Numbers without * were called inactive; ! = not active in a repeat. The entries come from a sample that favours hits as a whole.

SMILES | RMI-FANCM inh
CC(C)N1CCc2c(sc(NC(=O)c3c(F)cccc3F)c2-c2nc3ccccc3s2)C1 | -10*
CC(=O)c1ccc(NC(=O)COC(=O)c2ccc(C3Nc4ccccc4S(=O)(=O)N3)cc2)cc1 (configuration not stated) | 82
COc1cc(CSc2nc(CC(=O)Nc3nccs3)cs2)cc(OC)c1 | 58
C=C(C)[C@@H]1CC[C@]2(CO)CC[C@]3(C)[C@H](CCC4[C@@]5(C)CC[C@H](O)C(C)(C)C5CC[C@]43C)C12 (some centres not stated) | 51
O=C(Nc1nc2c(s1)CSc1ccccc1-2)c1coc2ccccc2c1=O | 59
c1ccc(Cc2nnc(SCc3ccccn3)o2)cc1 | 71
NS(=O)(=O)c1ccc(N=Cc2cc(Br)ccc2O)cc1 | 48
COC(=O)c1sc(-c2ccccc2)cc1NC(=O)c1cc2c(ccc3ccccc32)oc1=O | 31*
COc1ccc(N=Nc2cc(C)c(O)c(CN3CCCCC3)c2)cc1 | 70
O=C(Cc1csc(SCc2ccc(Br)cc2)n1)NCc1ccccn1 | 27*
COC(=O)c1ccccc1NC1=CC(=NS(=O)(=O)c2ccc(F)cc2)c2ccccc2C1=O | 57
CCOc1ccc(N2CC(NC(=O)NCC3CCCO3)CC2=O)cc1 (configuration not stated) | 56
Cc1ccc(N(C)S(=O)(=O)c2ccsc2-c2nc(-c3cccnc3)no2)cc1F | 63
Nc1ncnc2c1CCC2 | 82
CCC/C=C/C=C/[C@@H]1C[C@@H](O)[C@@H](O)C(=O)[C@H]1C=O | 57
O=C(Nc1ccc(Br)cc1)c1cnc2n(c1=O)CCS2 | 60
O=C1Sc2cccc3cccc1c23 | 58*
CC(C)N1CCc2c(sc(NC(=O)Cc3ccc(F)cc3)c2-c2nc3ccccc3s2)C1 | 500
COCCCNS(=O)(=O)c1ccc(NS(=O)(=O)c2cc(OC)ccc2OC)cc1 | 54
C#CCn1c(=NC(=O)CC)sc2cccc(OC)c21 | 62
CC1(C)CC(=O)c2c(nc(SCC(=O)c3ccc(Cl)c(Cl)c3)c(C#N)c2-c2ccccc2)C1 | 131
CC1(C)C(=O)C2(C(=O)Nc3cccc(Cl)c3)CCC1C2 (configuration not stated) | 57
COC(=O)Cn1c(=NC(=O)c2ccc(F)cc2)sc2cc(OC)ccc21 | 28*
Cc1nc2ccccc2c(=O)n1-c1ccc(F)c(NC(=O)c2ccc(Cl)c([N+](=O)[O-])c2)c1 | 63
Nc1c(-c2ccccc2)sc2nc(-c3ccccc3)cc[n+]12 | 11*
SMILES | RMI-FANCM inh
Fc1ccc2nc(Nc3nnc(-c4ccco4)o3)sc2c1 | 80
CS(=O)(=O)c1ncc(Br)c(C(=O)O)n1 | 55
COc1ccc2nc(-c3ccc(NC(=O)Nc4ccccc4)cc3)cn2n1 | 93
C[C@]12CCC(=O)C=C1CCC1C2C(=O)C[C@@]2(C)C1CC[C@]2(O)C(=O)CO (some centres not stated) | -7*
C/C(=N/NC(N)=S)c1cc2cc(Cl)ccc2o1 | 55
CCNC(=O)/C(C#N)=C/c1ccc(Cl)c(Cl)c1 | 50
COc1cccc(NC(=O)c2cc(-c3ccc(F)cc3)nc3c2c(C)nn3C2CCS(=O)(=O)C2)c1 (configuration not stated) | 68
CCCCC(=O)NCCn1ncc2c(=O)n(Cc3ccc(Cl)cc3)cnc21 | 66
COc1ccccc1Nc1nc2c(C)cccn2c(=O)c1C=O | 58
CCN1CCCC1CNC(=O)c1cc(S(N)(=O)=O)ccc1OC (configuration not stated) | 2*!
COc1cc(C)c(C)cc1S(=O)(=O)NCC(c1ccsc1)N1CCc2ccccc2C1 (configuration not stated) | 78
Cc1cc(O)c2c(c1)C(=O)c1cccc(O)c1C2=O | 50
CCCCN(C)S(=O)(=O)c1ccc(C(=O)Nc2ccc(F)cc2)cc1 | 74
Cc1ccc(C)c(S(=O)(=O)C(C#N)c2nc3ccccc3nc2N2CCCC2)c1 (configuration not stated) | 5*
COc1ccc(CCC(=O)N2CCN(Cc3nc(-c4ccco4)cs3)CC2)cc1 | 64
Cc1ccc(NC(=O)c2n[nH]nc2Nc2cccc(F)c2)cc1Cl | 63
O=C1c2cccc3c([N+](=O)[O-])ccc(c23)C(=O)N1Cc1cccnc1 | -13
Cn1c(-c2nc(C(=O)NN3CCOCC3)cs2)cc2ccccc21 | 3*
O=C1C(=Cc2ccc(-c3ccc(C(F)(F)F)cc3[N+](=O)[O-])o2)C(=O)c2ccccc21 | 59
Cc1cc(Nc2ccc(N(C)C)cc2)c2ccc(C(F)(F)F)cc2n1 | 19*
Cc1ccc(OCC(=O)Nc2cc(-c3ccco3)nn2-c2nc(C)c(C)c(=O)[nH]2)cc1 | 42
COC(=O)c1ccccc1N/C=C/c1nnnn1-c1ccccc1 | 53
O=C(/C=C\c1ccco1)/C=C/c1ccc(-c2ccc(Br)cc2)o1 | 8*
COc1ccc(NC(=O)Cn2cc(C(=O)c3ccc(F)cc3)c(=O)c3cc4c(cc32)OCO4)c(OC)c1 | 89
COc1ccc(OC)c(Nc2ccnc3c2c(=O)n(C)c(=O)n3C)c1 | 69
SMILES | RMI-FANCM inh
Cc1c(C)c2c(c(C)c1O)CCC(C)(CN1CCN(c3cc(N4CCCC4)nc(N4CCCC4)n3)CC1)O2 (configuration not stated) | 55
COC(=O)COc1cccc2c(=O)[nH]ccc12 | 63
CC(C)c1ccc(S(=O)(=O)Nc2ccc3c(c2)N(C(=O)c2cccs2)CC3)cc1 | 77
CCOc1ccc(OCCNC(=O)c2cc(OC)cc(OC)c2)cc1 | 63
CC(C)(C)N1CC(c2nc3ccccc3n2CCC2CCCCC2)CC1=O (configuration not stated) | 65
COC(=O)Cn1c(=NC(=O)COc2ccccc2)sc2cc(C(=O)OC)ccc21 | 63
Cc1ccc(-c2noc(-c3cccn(CC(=O)Nc4ccc(F)cc4F)c3=O)n2)cc1 | 95
CCc1ccc(S(=O)(=O)NCC2CCN(Cc3cccs3)CC2)s1 | 77
COc1ccc(NC(=O)CS(=O)(=O)c2cccs2)cc1OC | 63
CCOC(=O)c1c(C)[nH]c(C(=O)CSc2ccc(Cl)cc2)c1C | 71
O=C(CS(=O)(=O)c1ccccc1)Nc1nc2c(s1)CCc1ccccc1-2 | 53
COc1ccc(C(=O)Nc2nc3c(s2)-c2cccc4cccc-3c24)c(OC)c1 | 65
O=C(CS(=O)(=O)c1ccc(Cl)cc1)Nc1ccc(F)c(F)c1F | 57
COc1ccccc1-c1ccc(N2CCCC(C(=O)Nc3cccc([N+](=O)[O-])c3)C2)nn1 (configuration not stated) | 71
Cc1ncc(CO)c(/C=C2\Oc3cc(O)ccc3C2=O)c1O | 85
O=C(c1ccccc1)c1ccc2c3c(cccc13)C(=O)N(c1ccc3c4c(cccc14)CC3)C2=O | 18*
COc1ccc(OC)c(S(=O)(=O)Nc2ccc3c(c2)CN(C(C)=O)CC3)c1 | 67
Cc1ccc(-c2csc3nc(SCc4c(C)noc4C)n(-c4ccccc4)c(=O)c23)o1 | 78
CC1=C(Cl)C(O)=CC(=O)C12Oc1cc(O)c(Cl)c(C)c1C2=O (configuration not stated) | 11*
Fc1ccc(-c2noc(-c3ccc4c(c3)CCO4)n2)cc1 | 59
Cc1[nH]c2ccccc2c1C(c1ccc(C(C)C)cc1)c1c(C)[nH]c2ccccc12 | 29*
Cc1cc[n+](-c2[nH]c(=O)sc2/C=N\NC(=O)c2ccccc2[O-])cc1 | 1*
O=C(CSc1c(-c2ccccc2)[nH]c2ccccc12)N1CCN(c2ccccc2)CC1 | 60
CN(C)c1ccc(C(CNC(=O)C(=O)NCc2ccccc2Cl)N2CCCC2)cc1 (configuration not stated) | 78
N#Cc1c(N)nc2c(c1-c1ccc(Cl)cc1)CCCC2 | 54
Cc1c(C)c2c(c(C)c1O)CC[C@@](C)(CCC[C@H](C)CCC[C@H](C)CCCC(C)C)O2 | 62
CCOC(=O)Cn1c(=NC(=O)c2ccccc2Br)sc2cccc(F)c21 | 63
CCOC(=O)c1c(NC(C)=O)sc(C)c1C | 56
COc1ccc(CCNc2cc(C)c(C#N)c3nc4ccccc4n23)cc1OC | 52
